Shown is part of a subset that was picked to be rich in hits.
IkB signaling: inhibitors of IkB signaling in ABC-DLBCL cells; ABC-DLBCL IkBa-CBG/CBR dual luciferase ratio, 4 h; response scale: scaled: untreated 0%, proteasome inhibitor 100%; actives 0.04% (n = 110,000); Potency, µM (series often up to 57.1 µM), for the others: at the highest dose IkBa stabilization activation; AID 445; active means well fitted curve in the direction sought with a large enough effect in the signal ratio, not every such curve was filed as active; inconclusive means small, poorly fitted or top-dose-only effect, or a change in a side signal; the % refers to the signal ratio;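 further: the direction sought is a rising ratio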
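In this assay, an IκBα–CBG68 fusion accumulates when IKK-driven degradation is blocked; native CBR normalizes for cell number. OCI-Ly3 cells were treated 4 h with compound and doxycycline, then green and red light read after Chroma-Glo addition.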
CRE Fsk mod: modulators of forskolin-stimulated CRE signaling in CHO cells. CHO CRE-bla reporter (cAMP response element driving beta-lactamase), forskolin EC10, beta-lactamase ratio. Potency, µM (highest dose often 38.2 µM), inactives show top-dose activity change, negative = inhibition, hits mostly activators. actives 2.5% (n = 71,000); active means well fitted activation curve with a large enough effect in the signal ratio, with a control signal flat, not every such curve was filed as active; inconclusive means small, poorly fitted or top-dose-only effect, or effect the other way, or a change in a side signal; the % refers to the signal ratio; further: % of control where 0% means no effect
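Cells were plated overnight at 37 °C, exposed to compound titrations plus EC10 NKH 477 for 3 h, then given CCF4 dye for 2 h at room temperature. Blue/green (460/530 nm) ratio was converted to %Activity and AC50 values calculated.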
ERK AVP block: blocks ERK signaling stimulated by vasopressin | HEK293-V1b, vasopressin-stimulated pERK AlphaScreen | Potency, µM (top dose mostly 57.5 µM), for the others: top-dose activity, negative = inhibition, hits mostly inhibitors | actives 0.99% (n = 72,000) | AID 995; further: on the % scale 0 is the no-effect control and ±100 the full control effect; nearly all actives have a fitted effect of over 55% in size
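HEK293 cells stably expressing V1b receptor, seeded overnight in 1% FBS, were treated with compounds for 30 min at 37C, then stimulated 5 min with 25 nM vasopressin; phospho-ERK read by AlphaScreen SureFire after lysis.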
Peg3 imprint: induces erasure of genomic imprints in mouse ES cells; mouse ES Peg3-LacZ reporter, beta-gal luminescence, 40 h; Potency, µM (series often up to 60.7 µM), for inactives: top-dose activity change, positive = activation, usual class: activators; actives 0.02% (n = 110,000); AID 1948
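Imprint erasure is scored as LacZ activity from the silenced maternal Peg3 allele in feeder-free female ES cells cultured 40 h with LIF. Luminescence is normalized to in-plate negative controls and fitted to the Hill equation.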
* = called active by the depositor; ! = not confirmed by another sample; [ ] = another dose, or the depositor's remark. Unless noted, the call rests on the fitted dose curve; in most records, active means well fitted curve in the direction sought with a large enough effect; inconclusive means small, poorly fitted or top-dose-only effect, or another doubt; inactive means no such curve, though single readings can be large; an effect the other way counts as inactive or inconclusive. Potency means the concentration at half of the fitted maximal effect.

For CCNc1ncc2nc(CCc3ccccc3)c(=O)n(C3CC3)c2n1 the results were IkB signaling -1%[11.4 µM], CRE Fsk mod 13µM*, ERK AVP block inconclusive and Peg3 imprint 2%.
`OC[C@@H]1O[C@@H](N2CCN([C@@H]3O[C@@H](CO)[C@@H](O)[C@H](O)[C@H]3O)CC2)[C@@H](O)[C@H](O)[C@H]1O` gave IkB signaling 1%[11.4 µM], CRE Fsk mod 3%[7.6 µM], ERK AVP block 4%[11.5 µM] and Peg3 imprint 1%[10.9 µM].
For CC(C)=CCC/C(C)=C/CO/N=C1/C[C@@H](O)[C@@H](O)[C@@H]2[C@@H]3C(=O)N(Cc4ccc5c(c4)OCO5)C(=O)[C@H]3CC[C@H]12 the results were ERK AVP block -4%[11.5 µM].
`Cc1cc(C)n2nc(SCc3cc(=O)n4ccccc4n3)nc2n1` gave IkB signaling 0%, CRE Fsk mod 1µM*, ERK AVP block -6% and Peg3 imprint -6%.
`CCOC(=O)c1c(CN(CC)CC)oc2cc(Br)c(O)cc12` gave IkB signaling 6%, CRE Fsk mod 3.2µM*, ERK AVP block inconclusive and Peg3 imprint -18%.
`Nc1nc2ncc(=O)[nH]c2c(=O)[nH]1` gave ERK AVP block 2% and Peg3 imprint -3%.
CC1=C(\C=C/C(C)=C/C=C\C(C)=C\C(=O)Nc2ccc(O)cc2)C(C)(C)CCC1 was read as IkB signaling 19% and CRE Fsk mod -15%.
`N#Cc1cccc(-c2nc3cnc(N4CCOCC4)nc3n(C3CC3)c2=O)c1` gave IkB signaling 2%[11.4 µM], CRE Fsk mod 2µM*, ERK AVP block -11% and Peg3 imprint inconclusive.
O=C(c1cnccn1)N1CCC2(CCCN(C(c3ccccc3)c3ccccc3)C2)CC1 was read as IkB signaling 2%[11.4 µM], CRE Fsk mod inconclusive and ERK AVP block 40µM*.
`OCC1OC(/C=C\c2ccccc2)C=CC1Oc1ccc2c(c1)OCO2` (stereo not drawn) gave ERK AVP block 6%[11.5 µM].
COc1ccc(-c2csc(/C(C#N)=C(\O)CSc3nccn3C)n2)cc1OC was read as IkB signaling -5%, CRE Fsk mod 6.3µM*, ERK AVP block -28% and Peg3 imprint -9%.
`Cc1ccc(S(=O)(=O)c2cc3c(=O)n4ccccc4nc3n(CC3CCCO3)c2=N)cc1C` (stereo not drawn) gave IkB signaling -1%, CRE Fsk mod 2µM*, ERK AVP block 9% and Peg3 imprint 8%.
Screening O=S(=O)(Nc1cccc(-c2cn3ccsc3n2)c1)c1ccc(F)cc1 returned IkB signaling inconclusive, CRE Fsk mod 20%, ERK AVP block 20µM* and Peg3 imprint -28%.
For CN1CCc2cc3c(cc2C(=O)Cc2ccc4c(c2C1)OCO4)OCO3 the results were IkB signaling 3%[11.4 µM], CRE Fsk mod -2%, ERK AVP block 8% and Peg3 imprint -19%.
For COc1ccc(C(=O)c2no[n+]([O-])c2C(=O)c2ccc(OC)cc2)cc1 the results were IkB signaling inconclusive, CRE Fsk mod inconclusive, ERK AVP block inconclusive and Peg3 imprint -44%.
`CO[C@@H]1/C=C\O[C@]2(C)Oc3c(C)c(O)c4c(O)c(c(/C=N\N5CCN(C)CC5)c(O)c4c3C2=O)NC(=O)/C(C)=C\C=C/[C@H](C)[C@H](O)[C@H](C)[C@H](O)[C@H](C)[C@H](OC(C)=O)[C@@H]1C` gave IkB signaling -1%[11.4 µM] and CRE Fsk mod -17%.
For COc1cc2c(C#N)c(N3CCc4ccccc4C3)nc(N)c2c(N)n1 the results were IkB signaling 3%, CRE Fsk mod 0.63µM*, ERK AVP block -17% and Peg3 imprint -6%.
Screening C[C@@H]1CC[C@H]2C(=O)NC[C@@H](O)CN2[C@@H]1c1ccc(Br)cc1 returned ERK AVP block -8%[11.5 µM].
Screening CCNc1ncc2nc(CCc3ccccc3)c(=O)n(C)c2n1 returned IkB signaling -2%[11.4 µM], CRE Fsk mod 13µM* and ERK AVP block inconclusive.
`CCOC(=O)c1oc2ccccc2c1NC(=O)c1cccc(OC)c1` gave IkB signaling 2%, CRE Fsk mod 3.2µM*, ERK AVP block 6% and Peg3 imprint -22%.
N/C(=N\O)c1cn([C@@H]2O[C@@H](CO)[C@H](O)[C@@H]2O)c2ncnc(NO)c12 was read as IkB signaling 8%[11.4 µM], CRE Fsk mod -12%[7.6 µM], ERK AVP block 5%[11.5 µM] and Peg3 imprint -36%[10.9 µM].
For Nc1ccc(-c2n[nH]c(=O)c3ccccc23)cc1N the results were IkB signaling inconclusive, CRE Fsk mod 2.5µM*, ERK AVP block -20% and Peg3 imprint -5%.
CCOC(=O)CCN1C(=O)[C@H]2[C@H]3[C@H](O)[C@H](O)C/C(=N/NC(=O)OCc4ccccc4)[C@H]3CC[C@@H]2C1=O was read as ERK AVP block 7%[11.5 µM].
Screening C[C@@]12C(=O)OC(=O)[C@@]1(C)[C@H]1CC[C@@H]2O1 returned IkB signaling 4µM*!, CRE Fsk mod inconclusive and ERK AVP block 7.9µM*.
For CCc1ccc(NC(=O)CSc2nc3n[nH]c(C)c3c(=N)n2-c2ccccc2C)cc1 the results were IkB signaling 2% and Peg3 imprint -10%[10.9 µM].
`CSc1nc(N)c2ncn([C@@H]3O[C@@H](COP(=O)(O)OP(=O)(O)O)[C@@H](O)[C@H]3O)c2n1` gave IkB signaling -3%, CRE Fsk mod -6% and ERK AVP block -7%.
For COc1ccc(-n2c(N)c(C(=O)NCC3CCCO3)c3nc4ccccc4nc32)c(OC)c1 (stereo not drawn) the results were IkB signaling -2%, CRE Fsk mod inconclusive, ERK AVP block inconclusive and Peg3 imprint -4%.
`COc1cc(-c2c(C#N)c(N)nc3c2CCCC3)ccc1O` gave IkB signaling inconclusive, CRE Fsk mod inconclusive, ERK AVP block inconclusive and Peg3 imprint -13%.
O=C1c2ccccc2-c2nccnc21 was read as IkB signaling 1%, CRE Fsk mod 28%, ERK AVP block -16% and Peg3 imprint -3%.
For CCOC(=O)c1sc(Nc2nc3c(OC)cccc3s2)nc1C the results were IkB signaling 6%, CRE Fsk mod 10µM*, ERK AVP block -2% and Peg3 imprint -34%.
COc1ccc(Cl)cc1NC(=O)C1CSC(c2ccncc2)=N1 (stereo not drawn) was read as IkB signaling -4%, CRE Fsk mod 3.2µM*, ERK AVP block 16µM* and Peg3 imprint -20%.
N#CC1=C(N)S[C@H](C(=O)C23CC4CC(CC(C4)C2)C3)[C@H]1c1ccncc1 was read as IkB signaling inconclusive, CRE Fsk mod 0.79µM*, ERK AVP block -6% and Peg3 imprint -41%.
Cc1nc2ncnn2c(Nc2ccc3c(c2)OCO3)c1Cc1ccccc1 was read as IkB signaling inconclusive, CRE Fsk mod inconclusive, ERK AVP block 25µM* and Peg3 imprint -9%.
Screening COc1ccc(-c2noc(CSc3nc4ccccc4c(=O)n3-c3ccccc3)n2)cc1OC returned IkB signaling -1%, CRE Fsk mod inconclusive, ERK AVP block -2% and Peg3 imprint -18%.
Screening COc1cc(-n2nc(C)c3c2OC(N)=C(C#N)C3c2ccccc2)c(Cl)c(Br)c1O (stereo not drawn) returned IkB signaling inconclusive, CRE Fsk mod -11%, ERK AVP block 32µM* and Peg3 imprint -19%.
